Bioassay records deposited in PubChem BioAssay by Sanford-Burnham Center for Chemical Genomics.
An excerpt weighted towards active compounds, which were near 31% of everything screened.
CYP2C19 activ – increases human CYP2C19 enzyme activity. 96,000 tested, under 10 active. recombinant CYP2C19, luciferin-H EGE luminescence; stronger effect = higher value; 0 = fully inhibited enzyme, 1 = untreated enzyme. AID 1025. activation factor at 5 µM;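 active means activation factor of at least 2 at 5 µM in the primary screen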;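 further: 0 = wells with 2.5 mM tranylcypromine and 1 = vehicle-only wells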
CYP2C9 act – increases human cytochrome P450 2C9 activity; P11712; recombinant CYP2C9, luciferin-H conversion, luminescence; stronger effect = higher value; factor 1 = untreated enzyme, 0 = blocked; activation factor at 5 µM; actives 1.4% (n = 96,000); AID 1024;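 active means activation factor of 2 or more for CYP2C9 at a 5 µM dose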;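 further: 0 = sulfaphenazole-blocked wells and 1 = vehicle-only wells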
CYP2C19 inh – inhibitors of human CYP2C19; CYP2C19 Supersomes, luciferin-H EGE luminescence, 30 min; AID 778; actives 21% (n = 96,000); P33261; inhibition, % at 5 µM;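 active means CYP2C19 inhibition above a set limit at 5 µM in the primary screen, cut at about 50% in these data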;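 further: plate controls were negative control wells for no effect and 2.5 mM tranylcypromine positive control for full effect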
PLAP activator – activators of human placental alkaline phosphatase; P05187; activation fold at 20 µM; AID 696; purified PLAP enzyme, luminescent substrate read-out; stronger effect = higher value; actives 1.2% (n = 96,000); in the data active means activation fold above about 2
Target sequence (P05187 whole entry, looked up): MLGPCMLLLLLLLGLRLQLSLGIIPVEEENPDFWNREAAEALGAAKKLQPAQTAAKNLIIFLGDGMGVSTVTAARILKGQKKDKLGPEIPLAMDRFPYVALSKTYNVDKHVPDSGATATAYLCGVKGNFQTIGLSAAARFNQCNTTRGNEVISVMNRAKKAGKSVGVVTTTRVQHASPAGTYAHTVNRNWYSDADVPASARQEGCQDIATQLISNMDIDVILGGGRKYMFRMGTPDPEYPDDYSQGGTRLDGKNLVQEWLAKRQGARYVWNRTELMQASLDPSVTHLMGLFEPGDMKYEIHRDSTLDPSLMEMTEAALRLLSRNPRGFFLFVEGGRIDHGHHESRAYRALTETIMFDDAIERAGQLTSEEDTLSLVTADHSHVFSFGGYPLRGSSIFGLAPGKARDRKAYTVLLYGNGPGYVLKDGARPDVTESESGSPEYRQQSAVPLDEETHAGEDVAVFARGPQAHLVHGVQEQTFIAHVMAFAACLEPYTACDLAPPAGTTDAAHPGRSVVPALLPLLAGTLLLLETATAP
CYP2C9 inhib – inhibitors of human CYP2C9 | actives 20% (n = 96,000) | inhibition, % at 5 µM | CYP2C9 Supersomes, luciferin-H conversion, luminescence;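 active means blocking of liver enzyme CYP2C9 beyond about 50% at 5 µM, limit read from the data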
* hit, by the source's call; / = no result given.

SMILES	CYP2C19 activ	CYP2C9 act	CYP2C19 inh	PLAP activator	CYP2C9 inhib
CC(C)(C)OC(=O)N1CC(O)CC1C(=O)OCC(=O)c1ccc(Cl)cc1 (stereo not drawn)	0.5	0.8	55*	1.4	22
O=C1CCC([N+](=O)[O-])C(c2cccc(Cl)c2Cl)N1 (stereo not drawn)	1.1	0.9	-11	1.1	11
Cc1ccc(O)c(-c2cc(C(=O)Nc3ccc(S(=O)(=O)N4CC(C)OC(C)C4)cc3)[nH]n2)c1 (stereo not drawn)	1	0.8	-2	1	23
CCn1c(Cc2ccccc2)nnc1SCC(=O)Nc1ccc2c(c1)OCO2	0.4	0.5	62*	1.3	50
O=c1c2ccccc2nnn1CSc1ccc2c(c1)OCCO2	0.1	0.5	94*	0.9	55*
CC(Oc1cc(C(F)(F)F)cc(C(F)(F)F)c1)C(=O)NC(N)=O (stereo not drawn)	1	1.2	0	1.1	-21
CC(NC(=O)c1ccccc1)c1nc2ccccc2n1Cc1ccccc1F (stereo not drawn)	0.5	0.4	48	1.2	60*
CCN(Cc1ccccc1)S(=O)(=O)c1ccc(C(=O)Nc2nnc(C3CC3)o2)cc1	1	0.1	2	1.5	88*
COc1cc(OC)cc(C(=O)NCc2cccnc2)c1	0.4	1	62*	0.9	2
O=c1[nH][nH]c(-c2ccccc2)c1C=Nc1cccc(Cl)c1	0.5	0.8	53*	1.1	19
FC(F)(F)c1cccc(N2CCN(Cc3cccnc3)CC2)c1	0	0.2	96*	1.2	81*
COc1cc(NC(=O)C2CCN(S(=O)(=O)c3ccc(Cl)cc3)CC2)ccc1-n1cnnn1	1	0.9	5	1.4	9
CC(C)OCCCNC(=O)C(C)Oc1ccccc1 (stereo not drawn)	0.7	0.9	31	0.8	9
Cc1ccc2c(c1)c1c3n2CCCN(Cc2ccccc2)C3CCC1 (stereo not drawn)	0.4	0.7	61*	1.1	32
O=C1CN(c2nc3ccccc3n3cnnc23)CC(=O)N1CCc1ccccc1	0.6	0.4	44	0.9	62*
CC(C)(C)C(=O)[C@@H]1[C@@H]2C(=O)N(c3ccc4c(c3)OCCO4)C(=O)[C@@H]2C2c3ccccc3C=CN21 (stereo partly drawn)	0.4	0.4	57*	1.2	57*
COc1cc(/C=C(/C(=O)c2cccs2)c2nc3ccccc3[nH]2)ccc1O	0.8	0.5	23	0.7	55*
CCNc1ccc(C(=O)OCC)cc1NC(=O)c1cccc(S(=O)(=O)N2CCOCC2)c1	0.6	0.4	45	1	58*
COc1cccc(-c2nnc(NC(=O)c3ccc(S(=O)(=O)N4CC(C)OC(C)C4)cc3)o2)c1 (stereo not drawn)	0.9	1.2	8	1.5	-18
COC(=O)c1ccc(=O)n(-c2ccc(OC)cc2)c1	0.6	0.7	42	0.9	25
O=C(COc1ccc(S(=O)(=O)NC2CCCCC2)cc1Cl)NCC1CCCO1 (stereo not drawn)	0.4	0.1	58*	1.7	90*
CCNC(=O)NC(C(=O)OC)C12CC3CC(CC(C3)C1)C2 (stereo not drawn)	0.7	1	30	1	-4
COc1ccccc1/C=C/CN1CCN(c2ccccc2)CC1	0.2	1.2	82*	1.6	-16
CCCCN1C(=O)C2ON(c3ccccc3C)C(c3ccco3)C2C1=O (stereo not drawn)	0.2	0	77*	0.9	96*
CCN(CC)c1ncc(C)c(=O)[nH]1	1	1.1	-2	0.9	-7
SMILES	CYP2C19 activ	CYP2C9 act	CYP2C19 inh	PLAP activator	CYP2C9 inhib
CCCCSc1nnc(-c2cc3c(C(F)(F)F)nn(C)c3s2)n1C	1	2*	2	1.3	-99
Cc1ccc(S(=O)(=O)Nc2nncs2)cc1	1	0.7	0	1	27
Cc1c(C(=O)N(C)C)sc(NC(=O)c2cc([N+](=O)[O-])cc([N+](=O)[O-])c2)c1C#N	1	0.5	0	1.3	47
CN(CCCNC(=O)C1CCC(=O)N1Cc1ccc(F)cc1)c1ccccc1 (stereo not drawn)	0.8	1	21	1.3	3
CCC(C)C1C(C#N)=C(N)Oc2n[nH]c(-c3ccccc3)c21 (stereo not drawn)	0.5	0.8	53*	0.9	16
CCOC(=O)N1CCN(S(=O)(=O)c2cc(Br)cc3c2N(C(=O)CC)CC3)CC1	1.1	1.1	-6	1	-6
O=C(COc1ccccc1CNCc1ccccc1)Nc1ccccc1	0.1	0.6	93*	2.6*	45
COc1ccccc1NC(=O)COC(=O)[C@@H]1CCCN1C(=O)c1cccs1	0.4	0.9	59*	1	8
CCCS/C(N)=N/N=C/c1ccccc1O	0.2	0.4	79*	1.4	59*
CN(CC(=O)OCC(=O)NC(=O)c1cccn1C)S(=O)(=O)c1ccc(Cl)cc1	1	1	1	0.9	0
CC(=O)N(CN1C(=O)c2ccc([N+](=O)[O-])cc2C1=O)c1ccc(F)cc1	0.8	1.2	20	1.2	-17
CCOc1ccc2nc(NS(=O)(=O)Cc3ccccc3)sc2c1	0.2	0	77*	0.9	96*
CN(c1ccc(OCC(=O)NC2CCCC2)cc1)S(=O)(=O)c1cccs1	0.9	0.3	13	0.7	72*
Cc1ccc(C2CC(C(F)(F)F)n3ncc(C(=O)NCc4ccco4)c3N2)cc1 (stereo not drawn)	0.7	0.7	26	1	25
C=CCSC1=C(C#N)C(c2cccc(OC)c2)CC(=O)N1 (stereo not drawn)	0.5	0.6	52*	1.1	36
CCNC(=O)CC1C(=O)N(c2ccc(F)cc2)C(=O)N1Cc1ccccn1 (stereo not drawn)	0.9	0.8	6	1	17
COc1ccc(CNC(=O)C(c2ccncc2)N(C(=O)Cc2cccs2)c2cccc(C)c2)cc1 (stereo not drawn)	0.3	0.5	70*	1.1	48
O=C(c1cc(-c2ccccc2O)on1)N1CCc2ccccc2C1	0.9	1.3	14	1.1	-26
O=C(CSCc1nc2ccccc2[nH]1)Nc1ccc2ccccc2c1	0.7	0.4	32	0.9	58*
CCC(C)(C(=O)NC1CCCC1)N(C(=O)c1ccccn1)c1ccc(C)cc1 (stereo not drawn)	0.7	0.5	26	1.8	50
Cc1ccc(CNC(=O)CNS(=O)(=O)c2cccc3nsnc23)cc1	0.7	0.5	31	1	52*
CCCC1Cc2c(sc3nc(SC)nc(N)c23)CO1 (stereo not drawn)	0.6	0.9	38	0.9	11
CCOC(=O)N1CCN(C(=O)C(C)N(c2ccc(Oc3ccccc3)cc2)S(C)(=O)=O)CC1 (stereo not drawn)	0.8	0.8	19	1	16
CC1(C)Cc2c(c(-c3ccccc3Cl)[nH]c(=O)c2C#N)CO1	0.1	1	92*	1.2	4
O=C(/C=C/c1cccc(Cl)c1)c1nc2ccccc2[nH]1	0.6	1	44	1.1	1
COc1ccc(CNC(=O)CCCNS(=O)(=O)c2cccc3nonc23)cc1	0.7	0.7	35	0.9	26
COC(=O)c1ccccc1OCC(=O)N1CCN(c2ccc(OC)cc2)CC1	0.8	0.9	19	0.9	12
CCOC(=O)C1=C(N)c2ccccc2CC1C(C)C (stereo not drawn)	0	0.2	96*	0.4	81*
O=c1cc(O)nc(SC23CC4CC(CC(C4)C2)C3)[nH]1	1.1	1	-6	1	0
